Reference: PubChem BioAssay AID431 (Sanford-Burnham Center for Chemical Genomics, 2006)
Hit rate of the full screen: of about 63,000 compounds, about 1,100 (1.7%) were called active. For the sample, actives were picked, then their nearest neighbours and some compounds at random. Entries with a potency or affinity are not part of this list. Values without a mark were called inactive.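 Rule for the calls: active = compounds whose percent cytotoxicity in the single-dose primary screen, scaled between solvent and toxic-drug controls, exceeds 50; inactive = the rest.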

assay: viability loss of HPDE-C7K cells – cell-based, fluorescence, HTS, primary screen (AID 431); settings: HPDE-C7K KRASV12 cells, Alamar Blue viability, 48 h; at 10 µM; active compounds read high;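 note: 0% = DMSO solvent wells and 100% = doxorubicin-treated wells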

Row | SMILES | cytotoxicity
1 | CC1CCc2c(sc3ncnc(SCC(=O)N4CCN(C(=O)c5ccco5)CC4)c23)C1 (stereo not drawn) | 2.5%
2 | Cc1ccc(-c2nn(C)c(=O)c3ccccc23)cc1CNC(=O)CN1CCOCC1 | 4.3%
3 | O=C(OCC(=O)N1CCN(C(=O)c2ccco2)CC1)c1cc(=O)c2ccccc2o1 | -1.9%
4 | CCCn1c(CNS(=O)(=O)c2ccc(C)cc2)nc2ccccc21 | 5.2%
5 | COc1ccccc1Nc1nc(-c2cccs2)cs1 | 18.3%
6 | CCOC(=O)c1ccccc1NC(=O)CN(c1ccccc1OC)S(C)(=O)=O | -1.1%
7 | O=C1CSC(=S)N1c1cccnc1 | -10.8%
8 | Cc1cc(C)cc(NC(=O)CSc2nc3c(c(=O)n2C)SC(C)C3)c1 (stereo not drawn) | -5.2%
9 | CCN(CC(=O)NC1CCCCC1)S(=O)(=O)c1ccc(Cl)cc1 | -13.6%
10 | C/C=C(\CS(=O)(=O)c1ccccc1)S(=O)(=O)c1ccccc1 | 42.2%
11 | Cc1nc2sc(C(c3cccc(F)c3)N3CCC(O)CC3)c(O)n2n1 (stereo not drawn) | -0.3%
12 | O=C(O)CCC(=O)Nc1nnc(C(F)(F)F)s1 | -6.4%
13 | C/C(Cl)=C\Cn1c(N2CCCCCC2)nc2c1c(=O)n(C)c(=O)n2C | 12%
14 | COc1ccccc1NC(=O)COc1ccc(C(=O)OCC(=O)N2CCCC2=O)cc1OC | -27.1%
15 | COC(=O)c1c(NC(=O)c2ccoc2C)sc2c1CCC2 | -18%
16 | N#Cc1cccc2cnccc12 | -3.3%
17 | Cc1cc(C(=O)COc2ncnc3sccc23)c(C)n1C1CC1 | -0.1%
18 | Cc1n[nH]c(C)c1S(=O)(=O)N1CCN(c2ccccn2)CC1 | 7.4%
19 | C=C(C)COc1ccc(-c2nc(N)ncc2Oc2ccccc2OC)c(O)c1 | -4.5%
20 | CCCC(=O)N1CCN(c2ccc(C(=O)c3ccc(OC)c(Br)c3)cc2F)CC1 | 62.5% (active)
21 | Cc1ccc(-c2nnc3n2N=C(c2ccccc2)CS3)cc1 | -2.4%
22 | CCOc1ccccc1N1CCN(c2nc(N)c(C#N)c(CC#N)c2C#N)CC1 | -11.4%
23 | Nc1cc(C(=O)N2CCCC2)cc(C(=O)N2CCCC2)c1 | 6.7%
24 | CCOC(=O)c1c(CN2CCN(CCO)CC2)n(C)c2cc(Br)c(OC)cc12 | 98.7% (active)
25 | CCCNC1=C(C)C(=O)CC1 | 15.5%

Row | SMILES | cytotoxicity
26 | COCCCn1c(SCC(=O)N2CCCCC2C)nnc1-c1ccco1 (stereo not drawn) | -0.2%
27 | CCOC(=O)c1c(-c2cccs2)csc1NC(=O)CN1CC(C)OC(C)C1 (stereo not drawn) | 60.6% (active)
28 | Cc1cc(NS(=O)(=O)c2ccc(NC(=O)Nc3ccccc3)cc2)no1 | -21%
29 | COC(=O)c1nnn(-c2nc(N3CCCCC3)nc(N3CCCCC3)n2)c1C | -3.1%
30 | CC1=C(C(=O)OCc2ccccc2)C(c2ccco2)C2=C(CC(C)(C)CC2=O)N1 (stereo not drawn) | 7.4%
31 | CCOc1ccc(NC(=O)c2cccc(-n3cnnn3)c2)cc1 | -18%
32 | COc1ccc(C(=O)Nn2c(SCC(=O)NCC3CCCO3)nc3ccccc3c2=O)cc1 (stereo not drawn) | -11%
33 | N#CC1=C(N)SC(N)=C(C#N)C1CCC1CCCCC1 | 35.2%
34 | CCOC(=O)c1ccc(Oc2nc(SC)nc(N(C)C)n2)cc1 | -21.1%
35 | CCOc1ccc(NS(=O)(=O)c2cc(Cl)ccc2OC)cc1 | -5.4%
36 | CC1=C(C(=O)OCC2CCCO2)C(c2ccncc2)C2=C(CCCC2=O)N1 (stereo not drawn) | -3.4%
37 | CCN(CC)c1ccc2c(C)c(-c3ccc(N)cc3)c(=O)oc2c1 | 82.1% (active)
38 | C(=C\c1ccccc1)/CN1CCN(C(c2ccccc2)c2ccccc2)CC1 | 2.8%
39 | CCOc1ccc(-c2nn3c(-c4ccc(F)cc4)nnc3s2)cc1 | 9.9%
40 | CC1CC(=O)N(CC(=O)N2CCCC2)c2ccccc2S1 (stereo not drawn) | -21%
41 | Cc1onc(-c2ccccc2)c1C(=O)Nc1cc(C(F)(F)F)ccc1N1CCOCC1 | 60.3% (active)
42 | CCOC(=O)CS(=O)(=O)c1ccc2ccccc2c1 | -6.4%
43 | COc1ccc(S(=O)(=O)C(C#N)c2nc3ccccc3nc2N2CCCC(C)C2)cc1 (stereo not drawn) | 60.2% (active)
44 | Clc1ccc(OCc2nn3c(C4CCCCC4)nnc3s2)cc1 | 17.1%
45 | CN1CCN(C2=Nc3ccccc3Oc3ccc(Cl)cc32)CC1 | -3.2%
46 | COC(=O)Cc1cc(=O)n(-c2nc3ccccc3s2)[nH]1 | 87.9% (active)
47 | COc1cccc(NC(=O)c2oc3ccccc3c2NC(=O)C(C)(C)C)c1 | 17.5%
48 | CCc1ccc(NC(=O)c2noc3c2CCCCC3)cc1 | 3.4%
49 | O=C(c1ccco1)N1CCN(c2ncnc3c2[nH]c2ccc(Br)cc23)CC1 | 10%
50 | CC(C)OCCCNC(=O)c1ccc(NC(=O)C2CCCO2)cc1 (stereo not drawn) | -5.7%

Row | SMILES | cytotoxicity
51 | CCOC(=O)N1CCN(c2cc(NCCC(=O)O)c3c4c(onc24)-c2ccccc2C3=O)CC1 | 61.7% (active)
52 | CCCn1c(=O)c2ccccc2n2c(SCCOc3ccc(OC)cc3)nnc12 | -17.4%
53 | CC(C)N1CC=C2C(C#N)=C(N)C(C#N)(C#N)C(c3ccccc3)C2C1 (stereo not drawn) | 27.9%
54 | COc1cccc(CNC(=O)C2CCN(C(=O)N(C)C)CC2)c1 | -6.1%
55 | COC(=O)C1=C(C)N(c2ccc(Cl)c(Cl)c2)C(=O)C1 | 79% (active)
56 | Cc1noc(C)c1S(=O)(=O)N(CC(=O)Nc1ccc2c(c1)OCO2)c1ccc(C(C)C)cc1 | -3.1%
57 | C=C(C)COc1ccc(-c2nc(N)ncc2-c2ccc(OC)cc2)c(O)c1 | 120% (active)
58 | C(=C\CSc1nnnn1-c1ccccc1)/CSc1nnnn1-c1ccccc1 | -12.8%
59 | O=C(NCc1ccccn1)Nc1ccc(Cl)c(Cl)c1 | 1.8%
60 | Cc1cc(C)nc(SCC(=O)c2ccc(O)cc2O)n1 | -9.3%
61 | CCc1nc(Nc2ccncc2)c2oc3ccccc3c2n1 | 64.2% (active)
62 | CC1CCCCC1NC(=O)Cn1[nH]c(=O)c2ccccc2c1=O (stereo not drawn) | 0.5%
63 | COc1ccc2nc(NCCO)[nH]c2c1 | -14.2%
64 | COCCSc1nnc(NC(=O)CSCc2ccccc2)s1 | 16.5%
65 | CC(C)CCNc1ncnc2c1nnn2Cc1ccccc1Cl | -8.2%
66 | CC1CCCCC1NC(=O)CN1CCN(Cc2ccccc2Cl)C1=O (stereo not drawn) | -7.1%
67 | COc1ccc(-c2[nH]ncc2-c2cnc(C)s2)c(O)c1 | 7.2%
68 | Cc1ccc2nc(NC3=NCN(Cc4cccnc4)CN3)nc(C)c2c1 | 5.9%
69 | CC1CC(C)CN(S(=O)(=O)c2ccc(C(=O)Nc3nnc(-c4cccs4)o3)cc2)C1 (stereo not drawn) | 56.6% (active)
70 | COc1ccccc1N1CCN(C(=O)c2ccc(NC(C)=O)cc2)CC1 | -1.4%
71 | Cc1sc2ncnc(SCC(=O)N3CCCC3)c2c1C | -13.4%
72 | O=C(CN(C1CCCCC1)S(=O)(=O)c1ccc(Cl)cc1)NCc1cccnc1 | -28.1%
73 | COc1ccc(C2=CC(c3ccc(C)cc3)n3nnnc3N2)cc1 (stereo not drawn) | -4.4%
74 | COC(=O)CSc1nc(-c2cccs2)ccc1C#N | 12.6%
75 | COc1ccccc1CCC(=O)Nc1nc2ccccc2[nH]1 | 3.7%

Row | SMILES | cytotoxicity
76 | C/C=C(/C(=C/C)c1ccc(O)cc1)c1ccc(O)cc1 | 111% (active)
77 | CCOC(=O)CSc1nc(N)c(C#N)c(-c2ccc(OC)cc2)c1C#N | -14.8%
78 | Cc1nc2c3c(-c4ccccc4)c(-c4ccccc4)oc3ncn2n1 | 1%
79 | O=C(CC1Sc2ccccc2NC1=O)Nc1cccc(C(=O)O)c1 (stereo not drawn) | 2.1%
80 | CCOc1cc(-c2nc(-c3ccc(C)nc3OC)no2)cc(OCC)c1OCC | -15%
81 | O=c1[nH]c(C(F)(F)F)nc2ccccc12 | -18.7%
82 | COc1nc(-c2ccccc2)ccc1-c1noc(-c2ccco2)n1 | -3%
83 | CCOC(=O)C1CCCN(C(=O)c2cccs2)C1 (stereo not drawn) | 2.4%
84 | COc1ccc2[nH]c3c(N4CCN(Cc5ccc6c(c5)OCO6)CC4)ncnc3c2c1 | 53.7% (active)
85 | O=C(C1CC1)N1CCc2cc(Br)cc(S(=O)(=O)NCCCN3CCCC3)c21 | 1.3%
86 | COc1nc(Nc2nc3ccccc3c(=O)[nH]2)nc2ccc(C)cc12 | 91.7% (active)
87 | COc1cc(Cl)c(C)cc1NC(=O)CSc1nc2ccccc2o1 | -5.2%
88 | O=C(Nc1cccnc1)c1ccc(Cl)c(S(=O)(=O)N2CCCCCC2)c1 | -5.1%
89 | c1ccc2c(c1)[nH]c1c(N3CCSCC3)ncnc12 | 44.2%
90 | Cc1nc(NC(=O)c2ccccc2)sc1-c1csc(N)n1 | 58.6% (active)
91 | CN(Cc1ccccc1)C(=O)C1CCN(Cc2ccc(F)cc2)CC1 | 8.6%
92 | O=C(Nc1cc(C(=O)N2CCOCC2)ccc1N1CCCC1)c1cccs1 | -2.1%
93 | CCOC(=O)c1[nH]c2c(c1C)C(=O)CC(c1ccco1)C2 (stereo not drawn) | 59.2% (active)
94 | O=C(c1ccco1)N1CCN(C(=O)c2cccn3c(=O)c4c5c(sc4nc23)CCCC5)CC1 | -9.7%
95 | COc1cccc(NC(=O)c2ccccc2-c2nc(-c3ccccc3)no2)c1 | 25.4%
96 | Cn1c(=O)c2c(nc(Oc3ccc4c(c3)OCO4)n2Cc2ccc(Cl)cc2)n(C)c1=O | 12.9%
97 | Cc1cc(C)c2c(CC(=O)N(CCC#N)Cc3cccnc3)coc2c1 | -1.9%
98 | C=CCn1c(=O)c(C#N)cc2c(=O)n3ccccc3nc21 | 4.5%
